Sampled rows, rich in hits. Any-hit rate of the full collection: about 2%.
TDP-43 yeast inh = rescues yeast growth from TDP-43 toxicity. TDP-43 expressing yeast growth rescue, BacTiter-Glo, 24 h. Potency, µM (highest dose often 46.1 µM), for inactives: at the highest dose growth rescue (activation), hits mostly activators. 1.8% of 410,000 active; further: potency means the concentration at half of the fitted maximal effect; % of control where 0% means no effect; nearly all actives have a fitted effect of over 50% in size
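Yeast cells expressing TDP-43 under galactose induction are exposed to compounds for 24 hr at 30 deg C. BacTiter-Glo luminescence measures growth, so protective compounds score as activators.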
aSyn yeast inh = rescues yeast growth from alpha-synuclein toxicity. Yeast expressing alpha-synuclein, growth rescue, BacTiter-Glo, 24 h. 0.14% of 370,000 active. AID 652106. Potency, µM (doses to about 46.1 µM), for inactives: at the highest dose growth rescue (activation), actives largely listed as activators; further: potency means the concentration at half of the fitted maximal effect; % of control where 0% means no effect; nearly all actives have a fitted effect of over 65% in size
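Galactose-induced alpha-syn yeast (OD600=0.02, raffinose-pregrown) + pinned cpd, 24 hr, 30 deg C; growth by BacTiter-Glo luminescence. Growth restoration scores as activation.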
FUS yeast rescue = rescues growth of FUS-expressing yeast | S. cerevisiae FUS-expressing, growth rescue, OD600, 24 h | Potency, µM (top dose mostly 76.6 µM), actives largely listed as activators | 0.24% of 390,000 active | AID 1347120;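 further: potency means the concentration at half of the fitted maximal effect; plate controls were DMSO vehicle for no effect and reference control for full effect; nearly all actives have a fitted effect of over 55% in size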
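Yeast FUS proteinopathy model; galactose-induced FUS (2%), starting OD 0.005. Cpds in dilution series, 24hr, 30C, 99% humidity. Abs 600 nm growth. Pos ctrl CP55940 (top 92uM final); neg ctrl DMSO.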
Abeta yeast res = A-beta toxicity reversal in yeast. yeast expressing A-beta42, growth rescue, OD600, 48 h; response scale: 0% DMSO, 100% iron-clioquinol control. Potency, µM (top dose mostly 46.1 µM), usual class: activators. 0.063% of 410,000 active. AID 1347071; further: potency means the concentration at half of the fitted maximal effect; nearly all actives have a fitted effect of over 55% in size
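Yeast growth medium received pinned compounds, then yeast cells expressing toxic A-beta were added; plates incubated at 30 C for 48 hr. Growth read as absorbance at 600 nm, normalized to DMSO and equimolar FeCl3 plus clioquinol controls.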
LDHA block = LDHA (human) enzyme inhibition | P00338 | purified LDHA, NADH/diaphorase-resazurin fluorescence; active compounds read low | activity change, % (values are at about 110 or 230 µM) | 0.15% of 480,000 active | AID 1347041; in the data active means activity change below about -30%; inconclusive means mostly about -25% to -30%;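 further: plate controls were DMSO wells for no effect and wells without enzyme for full effect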
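Human LDH5 (2 nM) was incubated with 0.06 mM NADH and 0.2 mM pyruvate for 5 min at room temperature in Tris pH 7.4. Remaining NADH was coupled through diaphorase/resazurin, and resorufin fluorescence was read at 0 and 20 min.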
IDH1 R132H inh = inhibitors of human mutant IDH1 R132H | AID 602179 | Potency, µM (highest dose often 76.6 µM), without a hit: top-dose activity change, negative = inhibition, actives largely listed as inhibitors | IDH1-R132H enzyme, NADPH consumption, diaphorase/resazurin fluorescence | 0.093% of 390,000 active; further: potency means the concentration at half of the fitted maximal effect; on the % scale 0 is the no-effect control and ±100 the full control effect; nearly all actives have a fitted effect of over 65% in size
Target sequence (O75874 whole entry R132H, stated change not applied): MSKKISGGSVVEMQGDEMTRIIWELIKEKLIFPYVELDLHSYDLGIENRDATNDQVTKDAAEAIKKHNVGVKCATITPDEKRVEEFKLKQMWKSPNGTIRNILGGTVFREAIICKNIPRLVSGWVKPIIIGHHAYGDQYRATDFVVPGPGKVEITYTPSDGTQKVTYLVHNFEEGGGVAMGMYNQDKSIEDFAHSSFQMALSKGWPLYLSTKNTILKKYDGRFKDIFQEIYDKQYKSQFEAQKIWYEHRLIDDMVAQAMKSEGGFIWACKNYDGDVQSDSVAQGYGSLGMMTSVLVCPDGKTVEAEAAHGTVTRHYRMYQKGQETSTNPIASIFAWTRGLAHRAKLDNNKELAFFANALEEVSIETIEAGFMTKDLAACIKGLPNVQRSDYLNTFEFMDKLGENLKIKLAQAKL
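IDH1-R132H (0.5 ug/mL) preincubated 30 min with compound, then NADPH (0.016 mM) and alpha-KG (2 mM) added; 80 min at RT, pH 7.5. Remaining NADPH coupled via diaphorase/resazurin to fluorescence (540/590 nm); concentration-response curves normalized to no-enzyme control.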
* marks the source's active call; other numbers are inactive results; i = inactive; ? = inconclusive; · = no result given; [ ] = dose if it differs, or a comment. Unless noted, the call rests on the fitted dose curve; in most records, active means well fitted curve in the direction sought with a large enough effect; inconclusive means small, poorly fitted or top-dose-only effect, or another doubt; inactive means no such curve, though single readings can be large; an effect the other way counts as inactive or inconclusive.

SMILES | TDP-43 yeast inh | aSyn yeast inh | FUS yeast rescue | Abeta yeast res | LDHA block | IDH1 R132H inh
CC(C)Oc1cc(F)ccc1-c1cc(C(=O)NC2CCCCC2)[nH]n1 | 0% | -7% | i | i | -4 | ·
O=C(c1ccc(CS(=O)(=O)c2c(Cl)cccc2Cl)o1)N1CCN(c2ccccc2)CC1 | 29% | · | 28µM* | i | -1 | -13%
CN(C)c1ccc(/C=N/Nc2ccccc2Cl)cc1 | · | · | · | · | 19 | ·
Cc1onc(-c2c(F)cccc2Cl)c1C(=O)c1ccc(F)cc1 | 13µM* | 16% | i | i | -1 | 6%
COC(=O)c1ccc(NCc2c(O)ccc(O)c2Br)cc1Cl | 20µM* | -21% | · | i | 37 | 0%
O=C(O)c1cc2ccccc2c2cccnc12 | · | · | · | · | 10 | ·
CCOc1ccc(-c2cn(-c3ccc(OC)cc3)c(SC)n2)cc1 | 13µM* | 7% | i | i | -5 | 4%
CC1=C(C)CS(=O)N(S(=O)(=O)c2ccccc2)C1 (configuration not stated) | 13µM* | -22% | i | i | -11 | -13%
CCOC(=O)N/N=C/c1ccc(Oc2ccccc2)cc1 | 18µM* | 1% | i | ? | -1 | 11%
COc1ccccc1[C@H]1C(c2cccc(Cl)c2)=NN(c2ccccc2)[C@@H]1CO | 20µM* | -1% | ? | i | 4 | 15%
COCCNC(=S)N/N=C(\C)c1ccc(OC)cc1 | ? | -1% | i | ? | -5 | 16%
Cc1ccc(C(=O)N2CCC(C(=O)c3c(C)cc(C)cc3C)CC2)cc1 | 18µM* | 2% | ? | i | 0 | -4%
Cc1nc2ccc(NS(=O)(=O)c3ccc(C)c(C)c3)cc2s1 | 27% | 19% | i | i | 5 | 0%
Cc1ccc(Cc2c(C(C)(C)C)nc3cc(C)c(Br)c(C)n23)cc1 | 0% | 4% | i | i | -8 | ·
O=C(NCc1ccccc1)c1ccc(CSc2nc3cccnc3n2Cc2ccccc2F)cc1 | 0% | · | i | i | -33* | -17%
Cn1nc(-c2ccc(OCC(=O)Nc3ccc(F)cc3)cc2)c2ccccc2c1=O | · | · | · | · | -4 | ·
CCOc1ccc2nc(NC(=O)C3(C)CC3(Br)Br)sc2c1 (configuration not stated) | 18µM* | -34% | i | ? | 2 | 2%
COc1cccc(C=C(C(C)=O)C(=O)c2ccccc2)c1 | 11µM* | ? | i | i | -2 | ·
COc1ccc(-c2cc(C(=O)OCC(=O)NC3CC3)c3ccccc3n2)cc1 | 18% | 0% | ? | i | -2 | 8%
CC1=C(C(=O)N2CCOCC2)CC(CC(=O)NC2CC2)C(=O)N1Cc1ccc(C(C)(C)C)cc1 (configuration not stated) | 1% | -3% | i | i | -15 | 8%
COc1ccc(Oc2nc(-c3cccnc3)nc3ccccc23)cc1 | 2% | 2% | i | i | -1 | 9%
COc1ccc(OC)c(Nc2nc(-c3sc(NC(=O)C(C)(C)C)nc3C)cs2)c1 | 6% | -16% | ? | i | 0 | -3%
Cc1nc2c3cc(F)ccc3n(Cc3ccccc3F)c2s1 | 11µM* | -19% | i | i | 12 | 5%
CC(C)c1nc2sc3c(=S)nc[nH]c3c2c2c1CCC2 | 16µM* | 3% | i | i | -3 | -4%
CN(C)S(=O)(=O)c1ccc(C(=O)OCc2nnc(-c3ccccc3)o2)cc1 | -27% | -1% | i | i | -2 | 13%
SMILES | TDP-43 yeast inh | aSyn yeast inh | FUS yeast rescue | Abeta yeast res | LDHA block | IDH1 R132H inh
Cc1ccc(S(=O)(=O)NCCC(=O)OCc2ccc([N+](=O)[O-])cc2)cc1C | 20µM* | 0% | i | i | -5 | 6%
CCOc1ccccc1NC(=O)CSc1nccn1-c1cccc(C)c1 | 18µM* | 14% | i | i | 0 | 35%
CC(=O)Nc1ccc(C23CC4CC(CC(C4)C2)C3)cc1 | 24% | -3% | i | i | -6 | 8%
CN(CC(=O)N(C)C1CCS(=O)(=O)C1)c1ccc2ccccc2c1 (configuration not stated) | · | · | · | · | 8 | ·
CCN(CC)C(=O)CSc1nc2ccc(NC(=O)CSc3nnc(N)s3)cc2s1 | -5% | 0% | 10µM* | i | -1 | 4%
CC(=O)Nc1ccc(C2=NNC(=Nc3cccc(S(=O)(=O)N(C)C)c3)SC2)cc1 | -8% | 2% | i | i | 3 | 41µM*
O=C1ON=C(c2ccccc2)/C1=C/c1cccnc1 | -12% | -5% | i | i | -7 | 0%
